The target in assay [1] is Acetylcholinesterase (Homo sapiens) (UniProt P22303). In words: Acetylcholinesterase (AChE) small molecule antagonists: enzyme-based qHTS assay (AID 1347397; calls by dose curve; note: nearly all actives have a fitted effect of over 55% in size). As to conditions: Potency: AChE enzyme activity inhibition; outcome: AChE enzyme activity inhibition. The essentials:
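Colorimetric DTNB readout of acetylthiocholine hydrolysis, 10 min at room temperature, after 30 min room-temperature exposure of 50 mU/mL recombinant human enzyme to compound; DMSO vehicle control.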
(In general: Quantitative high-throughput screening tests each substance at several concentrations.)

Assay [2] shares this target. In words: Acetylcholinesterase (AChE) small molecule antagonists: fluorescence cell-based qHTS assay (AID 1347398; calls by dose curve; note: nearly all actives have a fitted effect of over 50% in size). As to conditions: Potency: AChE activity; outcome: AChE activity. The procedure, abridged: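 Cellular AChE activity read as thiocholine from acetylthiocholine hydrolysis, detected by Thiolite Green fluorescence at 490/520 nm after 40 min at room temperature. Compounds were pre-incubated 30 min at 37 C on adherent SH-SY5Y cells.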

For assay [3] the target is unchanged. As to the kind of experiment: Acetylcholinesterase (AChE) small molecule antagonists: enzyme-based qHTS assay with human liver microsomes (AID 1347399; calls by dose curve; note: nearly all actives have a fitted effect of over 60% in size). As to conditions: Potency: qHTS inhibition; outcome: qHTS inhibition. The procedure, abridged:
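Recombinant human AChE (50 mU/mL in the enzyme mix) and human liver microsomes (0.25 mg/mL final) were preincubated with compound and NADPH (0.25 mg/mL final) for 30 min at 37 C. Acetylthiocholine/DTNB was then added; thiocholine was read colorimetrically after 10 min at room temperature.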

Assay [4] addresses Cytochrome P450 2D6 (Homo sapiens) (UniProt P10635). As to the kind of experiment: Cytochrome P450 Family 2 Subfamily D Member 6 (CYP2D6) small molecule antagonists: luciferase reporter qHTS assay (AID 1671196). For activity change, negative = inhibition: series mostly up to about 120 µM. Note: nearly all actives have a fitted effect of over 50% in size. Note: potency is the fitted concentration of half-maximal effect. The procedure, abridged:
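Test chemicals meet CYP2D6 plus proluciferin substrate (10 min, RT); NADPH regenerating solution then drives turnover for 1 h. Detection reagent halts the reaction; luminescence measured after 20 min.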

Assay [5] deals with Cytochrome P450 2C19 (Homo sapiens) (UniProt P33261). In words: Cytochrome P450 Family 2 Subfamily C Member 19 (CYP2C19) small molecule antagonists: luciferase reporter qHTS assay (AID 1671197). For activity change, negative = inhibition: series mostly up to about 120 µM. Note: nearly all actives have a fitted effect of over 65% in size. Note: potency is the fitted concentration of half-maximal effect. The essentials: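 Compounds were tested on CYP2C19 activity via proluciferin conversion to luciferin. The 37C, 1 h reaction followed NADPH addition; detection reagent stopped it.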
Cytochrome P450 2C19 (Homo sapiens), sequence (P33261 whole entry, looked up): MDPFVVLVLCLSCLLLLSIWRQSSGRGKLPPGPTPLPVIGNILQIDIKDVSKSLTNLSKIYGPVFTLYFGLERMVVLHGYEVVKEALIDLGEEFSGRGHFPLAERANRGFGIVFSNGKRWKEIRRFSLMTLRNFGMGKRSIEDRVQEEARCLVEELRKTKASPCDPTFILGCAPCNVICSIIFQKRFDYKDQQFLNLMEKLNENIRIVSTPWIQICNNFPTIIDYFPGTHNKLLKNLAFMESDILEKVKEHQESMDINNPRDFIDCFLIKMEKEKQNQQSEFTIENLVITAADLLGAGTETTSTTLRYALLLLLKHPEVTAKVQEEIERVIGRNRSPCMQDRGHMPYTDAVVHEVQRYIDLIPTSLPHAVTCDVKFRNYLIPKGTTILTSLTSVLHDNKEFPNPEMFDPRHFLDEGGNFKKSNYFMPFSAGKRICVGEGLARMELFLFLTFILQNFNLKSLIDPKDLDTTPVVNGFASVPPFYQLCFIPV
Assay [6] addresses Cytochrome P450 2C9 (Homo sapiens) (UniProt P11712). In words: Cytochrome P450 Family 2 Subfamily C Member 9 (CYP2C9) small molecule antagonists: luciferase reporter qHTS assay (AID 1671198). For activity change, negative = inhibition: series mostly up to about 120 µM. Note: nearly all actives have a fitted effect of over 50% in size. Note: potency is the fitted concentration of half-maximal effect. The essentials:
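Enzyme-substrate mix preincubated with compound 10 min at room temperature; reaction started with NADPH regeneration solution, 1 h 37C. Luminescent luciferin product read after 20 min detection reagent.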
Background: In a reporter assay the amount or activity of a reporter protein is the signal.

Assay [7] concerns the target Voltage-gated inwardly rectifying potassium channel KCNH2 (Homo sapiens) (UniProt Q12809). As to the kind of experiment: Human Ether-a-go-go-Related Gene (hERG) channel small molecule antagonists: fluorescence cell-based qHTS assay (AID 1671200).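 For activity change, negative = inhibition: hERG-expressing U2OS cells given a thallium stimulus after FluxOR II dye loading; series mostly up to about 77 µM.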 Note: nearly all actives have a fitted effect of over 50% in size. Note: potency is the fitted concentration of half-maximal effect. The procedure, abridged:
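Quantitative HTS in hERG-U2OS cells: thallium entry through the channel reports activity, read as continuous 480/540 nm fluorescence over 2 min after stimulus addition.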
Background: The hERG channel carries a current that helps repolarise heart muscle cells.

Assay [8] addresses Cytochrome P450 3A4 (Homo sapiens) (UniProt P08684). As to the kind of experiment: Cytochrome P450 Family 3 Subfamily A Member 4 (CYP3A4) small molecule antagonists: luciferase reporter qHTS assay (AID 1671201). The essentials: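 Inhibition of CYP3A4 is measured as loss of light: the enzyme converts a proluciferin substrate to luciferin, detected luminescently. Reaction ran 1 h at room temperature with NADPH regeneration after a 10 min compound preincubation.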

Assay [9] has as its target Cytochrome P450 1A2 (Homo sapiens) (UniProt P05177). In words: Cytochrome P450 Family 1 Subfamily A Member 2 (CYP1A2) small molecule antagonists: luciferase reporter qHTS assay (AID 1671199). For activity change, negative = inhibition: series mostly up to about 120 µM. Note: nearly all actives have a fitted effect of over 50% in size. Note: potency is the fitted concentration of half-maximal effect. The procedure, abridged: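 Steps: enzyme-substrate mix dispensed; test compounds and furafylline control pinned in; 10 min room temperature; NADPH regeneration solution added, 1 h; reaction stopped with luciferin detection reagent; luminescence read after 20 min.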

Structures are written as SMILES. Values without a mark were called inactive. Results filed as inconclusive are left out. Calls of active or inactive are those of the source. Unless noted, calls come from the whole dose curve; as a rule, active = well fitted curve in the direction sought with a large enough effect in the repeat runs; inconclusive = weak or mixed curves; inactive = no such curve, though single readings can be large; an effect the other way counts as inactive or inconclusive.
% is set by controls: 0 for no effect and ±100 for the full control effect.

Cytochrome P450 3A4 (Homo sapiens), sequence (P08684 whole entry, looked up): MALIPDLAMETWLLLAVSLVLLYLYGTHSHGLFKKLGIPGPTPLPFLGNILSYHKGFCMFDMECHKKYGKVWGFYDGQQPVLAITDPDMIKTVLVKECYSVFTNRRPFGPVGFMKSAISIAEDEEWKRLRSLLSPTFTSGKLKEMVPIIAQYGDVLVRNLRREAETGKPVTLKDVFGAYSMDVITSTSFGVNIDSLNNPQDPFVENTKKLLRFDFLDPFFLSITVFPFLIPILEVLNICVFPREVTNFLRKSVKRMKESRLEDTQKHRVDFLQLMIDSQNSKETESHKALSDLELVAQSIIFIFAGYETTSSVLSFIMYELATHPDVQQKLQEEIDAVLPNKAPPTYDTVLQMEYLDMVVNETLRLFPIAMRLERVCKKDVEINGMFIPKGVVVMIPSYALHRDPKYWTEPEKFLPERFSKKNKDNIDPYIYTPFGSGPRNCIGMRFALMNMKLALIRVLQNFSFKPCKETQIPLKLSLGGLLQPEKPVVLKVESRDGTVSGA
Acetylcholinesterase (Homo sapiens), sequence (P22303 whole entry, looked up): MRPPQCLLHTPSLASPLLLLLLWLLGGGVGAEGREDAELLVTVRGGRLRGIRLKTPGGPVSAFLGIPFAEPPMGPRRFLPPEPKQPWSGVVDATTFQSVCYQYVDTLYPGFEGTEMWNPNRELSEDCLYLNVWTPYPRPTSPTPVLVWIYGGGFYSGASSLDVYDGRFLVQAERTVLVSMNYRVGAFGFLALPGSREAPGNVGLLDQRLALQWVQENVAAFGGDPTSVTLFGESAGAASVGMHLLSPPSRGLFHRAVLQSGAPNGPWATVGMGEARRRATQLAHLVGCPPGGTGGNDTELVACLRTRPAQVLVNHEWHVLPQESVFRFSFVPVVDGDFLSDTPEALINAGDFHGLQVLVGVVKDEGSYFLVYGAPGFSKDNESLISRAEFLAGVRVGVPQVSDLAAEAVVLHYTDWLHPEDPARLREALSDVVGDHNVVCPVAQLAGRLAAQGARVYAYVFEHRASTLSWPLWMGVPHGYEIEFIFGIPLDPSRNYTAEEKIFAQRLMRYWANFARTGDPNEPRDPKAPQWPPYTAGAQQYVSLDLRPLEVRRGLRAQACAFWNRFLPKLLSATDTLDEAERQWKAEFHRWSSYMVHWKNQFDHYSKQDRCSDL
Voltage-gated inwardly rectifying potassium channel KCNH2 (Homo sapiens), sequence (Q12809 whole entry, looked up): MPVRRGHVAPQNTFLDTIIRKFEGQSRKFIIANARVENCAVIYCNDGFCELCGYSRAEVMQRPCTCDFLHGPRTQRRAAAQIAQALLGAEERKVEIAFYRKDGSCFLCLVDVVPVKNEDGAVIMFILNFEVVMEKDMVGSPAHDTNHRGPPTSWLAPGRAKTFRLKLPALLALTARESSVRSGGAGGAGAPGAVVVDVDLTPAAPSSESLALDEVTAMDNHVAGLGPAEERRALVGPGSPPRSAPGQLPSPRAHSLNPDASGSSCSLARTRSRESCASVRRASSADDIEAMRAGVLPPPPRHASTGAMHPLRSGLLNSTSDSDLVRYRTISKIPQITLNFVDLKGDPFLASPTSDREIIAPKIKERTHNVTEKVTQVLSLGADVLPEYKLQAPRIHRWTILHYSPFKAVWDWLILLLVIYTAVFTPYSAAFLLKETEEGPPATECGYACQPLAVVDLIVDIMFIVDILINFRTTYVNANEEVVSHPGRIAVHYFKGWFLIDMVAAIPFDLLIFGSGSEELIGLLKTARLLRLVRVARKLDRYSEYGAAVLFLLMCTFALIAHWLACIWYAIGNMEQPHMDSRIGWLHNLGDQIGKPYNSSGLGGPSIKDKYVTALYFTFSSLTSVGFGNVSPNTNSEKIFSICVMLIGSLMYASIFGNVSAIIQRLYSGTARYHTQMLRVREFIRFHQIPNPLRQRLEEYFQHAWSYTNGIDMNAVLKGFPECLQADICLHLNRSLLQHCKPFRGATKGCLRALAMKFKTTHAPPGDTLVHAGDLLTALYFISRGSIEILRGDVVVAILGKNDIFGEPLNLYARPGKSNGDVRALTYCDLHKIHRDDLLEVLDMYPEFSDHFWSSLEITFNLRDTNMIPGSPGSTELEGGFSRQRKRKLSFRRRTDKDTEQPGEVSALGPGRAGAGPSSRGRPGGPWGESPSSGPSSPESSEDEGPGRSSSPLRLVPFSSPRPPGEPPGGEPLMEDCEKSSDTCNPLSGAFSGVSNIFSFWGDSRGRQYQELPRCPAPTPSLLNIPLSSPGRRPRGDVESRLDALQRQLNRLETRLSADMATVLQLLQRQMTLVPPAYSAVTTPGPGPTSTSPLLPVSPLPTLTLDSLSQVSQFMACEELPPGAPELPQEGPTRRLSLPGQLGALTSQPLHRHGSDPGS
Cytochrome P450 2C9 (Homo sapiens), sequence (P11712 whole entry, looked up): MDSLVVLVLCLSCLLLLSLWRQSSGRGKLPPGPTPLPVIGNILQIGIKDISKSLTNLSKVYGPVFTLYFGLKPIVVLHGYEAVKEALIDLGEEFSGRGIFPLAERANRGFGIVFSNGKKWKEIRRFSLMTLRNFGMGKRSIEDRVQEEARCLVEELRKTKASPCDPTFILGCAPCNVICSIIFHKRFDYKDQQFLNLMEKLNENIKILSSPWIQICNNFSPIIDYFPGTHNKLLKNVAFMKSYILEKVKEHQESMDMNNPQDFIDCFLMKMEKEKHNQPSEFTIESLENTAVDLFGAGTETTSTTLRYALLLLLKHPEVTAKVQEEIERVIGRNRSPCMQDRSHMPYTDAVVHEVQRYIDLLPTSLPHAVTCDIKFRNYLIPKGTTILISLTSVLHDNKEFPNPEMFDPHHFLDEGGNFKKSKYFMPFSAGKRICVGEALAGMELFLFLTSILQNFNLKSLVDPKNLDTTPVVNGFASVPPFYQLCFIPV
Cytochrome P450 2D6 (Homo sapiens), sequence (P10635 whole entry, looked up): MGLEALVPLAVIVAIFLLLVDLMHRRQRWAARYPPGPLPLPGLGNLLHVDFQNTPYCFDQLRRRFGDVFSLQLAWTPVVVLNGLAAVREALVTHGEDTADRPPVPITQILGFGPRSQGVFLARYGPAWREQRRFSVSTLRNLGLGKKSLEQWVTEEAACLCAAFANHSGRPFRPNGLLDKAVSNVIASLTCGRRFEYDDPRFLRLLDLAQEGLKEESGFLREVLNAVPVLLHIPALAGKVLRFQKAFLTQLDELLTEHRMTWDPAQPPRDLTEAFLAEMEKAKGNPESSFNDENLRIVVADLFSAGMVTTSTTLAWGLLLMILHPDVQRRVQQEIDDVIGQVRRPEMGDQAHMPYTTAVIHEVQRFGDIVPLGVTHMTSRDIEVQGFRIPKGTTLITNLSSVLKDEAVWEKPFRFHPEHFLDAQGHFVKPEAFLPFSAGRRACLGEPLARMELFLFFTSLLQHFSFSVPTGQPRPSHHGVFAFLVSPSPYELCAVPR
Cytochrome P450 1A2 (Homo sapiens), sequence (P05177 whole entry, looked up): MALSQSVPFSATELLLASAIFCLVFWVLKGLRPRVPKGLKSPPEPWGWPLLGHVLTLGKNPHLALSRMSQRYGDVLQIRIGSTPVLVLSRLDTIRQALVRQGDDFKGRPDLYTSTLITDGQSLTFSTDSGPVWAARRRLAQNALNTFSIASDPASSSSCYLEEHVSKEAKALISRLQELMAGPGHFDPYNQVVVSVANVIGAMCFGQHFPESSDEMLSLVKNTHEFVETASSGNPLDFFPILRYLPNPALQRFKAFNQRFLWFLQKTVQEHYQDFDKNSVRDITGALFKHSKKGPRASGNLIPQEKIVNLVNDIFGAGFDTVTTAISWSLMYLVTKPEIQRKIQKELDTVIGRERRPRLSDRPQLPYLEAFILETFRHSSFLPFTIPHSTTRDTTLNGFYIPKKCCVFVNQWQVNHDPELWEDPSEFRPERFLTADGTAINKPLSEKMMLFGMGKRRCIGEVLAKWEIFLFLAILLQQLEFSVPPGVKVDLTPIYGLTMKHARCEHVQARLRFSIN

Consider `Clc1cc2c(cc1Cl)Oc1cc(Cl)c(Cl)cc1O2`, for which the activity change, negative = inhibition in [1] is 0.681% [at 0.435 µM]; in [2], 4.87% [at 0.439 µM]; in assay [3], -0.563% [at 0.435 µM]; in [4], -1.99% [at 0.435 µM]; in [5], -2.53% [at 0.435 µM]; in assay [6] it was 2.52% [at 0.435 µM]. In addition, the activity change, negative = inhibition in [7] was 4.67% [at 0.29 µM]; in assay [8], -0.782% [at 0.435 µM].

As to `O=C(CCl)NCO`, the Potency result in [1], in assay [2], in assay [3], in [4], in assay [5] and in assay [6] was “inactive” in each case. Moreover, the Potency result in assay [9] and in assay [8] was “inactive” in each case.

Take `ClCOCCl`: the Potency result in assay [1], in assay [2], in assay [3], in assay [4], in [5] and in assay [6] was “inactive” throughout. Besides, the Potency entry in assay [7] and in [8] was “inactive” in each case.

Take `CC(C)(N)Cc1ccccc1Cl`: the Potency entry in assay [1], in assay [2], in [3], in assay [5], in assay [6] and in assay [7] was “inactive” each time. Besides, the Potency result in [8] was “inactive”. Besides, the Potency in assay [4] is 4.36 µM (active).

Turning to `CC(C)N(Cc1ccccc1)C(=O)C(C)(C)C`, the Potency result in [1], in assay [2], in [3], in assay [4], in assay [7] and in assay [8] was “inactive” throughout. Moreover, the Potency was 20 µM (active) in [5] and 35.6 µM (active) in [6].

In the case of `CC(Cl)(Cl)Cl`, the Potency entry in [1], in assay [2], in [3], in assay [4], in assay [5] and in assay [6] was “inactive” each time. The Potency result in assay [9] and in assay [8] was “inactive” each time.

As for `CC(O)CCl` (configuration not stated), the Potency result in assay [1], in assay [2], in assay [3], in assay [4], in [5] and in assay [6] was “inactive” throughout. Also, the Potency result in [7] and in assay [8] was “inactive” in each case.

On to `CCc1ccc(C2CCNCC2)cc1`, for which the Potency entry in assay [1], in assay [2], in assay [3], in assay [5], in [6] and in assay [9] was “inactive” each time. Moreover, the Potency result in assay [8] is “inactive”. In [4], the Potency is 0.617 µM (active).

`COC(=O)[C@@H](N)CCCN/C(N)=N/[N+](=O)[O-]`: the Potency result in assay [1], in assay [2], in assay [3], in assay [4], in [5] and in assay [9] was “inactive” in each case. The Potency result in [7] was “inactive”.

With `CC1N=C(N)OC1c1ccccc1` (configuration not stated), the Potency result in assay [1], in assay [2], in assay [3], in [5], in assay [9] and in assay [7] was “inactive” each time. Besides, the Potency entry in assay [8] is “inactive”. The Potency in assay [4] is 9.81 µM (active).

`Clc1nc(Cl)nc(Nc2ccccc2Cl)n1`: the Potency entry in assay [1], in assay [2], in assay [3], in assay [4], in assay [9] and in assay [7] was “inactive” each time. Further, in [8], the Potency result is “inactive”. Moreover, in assay [5], the Potency is 79.6 µM (active).

Consider `CCC1(c2ccccc2)CCC(=O)NC1=O` (configuration not stated), for which the Potency entry in [1], in [2], in assay [3], in [4], in [9] and in assay [7] was “inactive” throughout. In addition, in assay [8], the Potency result was “inactive”. Also, the Potency in [5] is 38.9 µM (active).

Take `NC(=O)OCCCc1ccccc1`: the Potency result in assay [1], in [2], in assay [3], in assay [4], in [5] and in assay [7] was “inactive” in each case. Moreover, the Potency result in assay [8] is “inactive”. Further, the Potency in assay [9] is 21.9 µM (active).

With `Brc1c(Br)c(Br)c(Br)c(Br)c1Br`, the activity change, negative = inhibition in assay [1] was -2.31% [at 10.5 µM]; in [2], -32.6% [at 10.5 µM]; in assay [3], -0.832% [at 10.5 µM]; in assay [4], -1.47% [at 10.5 µM]; in assay [5] it was -0.615% [at 10.5 µM]; in assay [6], 0.0091% [at 10.5 µM]. Also, the activity change, negative = inhibition in assay [8] was 2.63% [at 10.5 µM].

Take `CCCC(C)(COC(N)=O)COC(N)=O`: the Potency entry in assay [1], in [2], in assay [3], in [4], in assay [9] and in assay [7] was “inactive” in each case. Moreover, the Potency in assay [5] was 33.7 µM (active).

For the compound `CCCOC(=O)c1cncn1C(C)c1ccccc1` (configuration not stated), the Potency result in assay [1], in [2], in assay [3], in assay [4] and in [7] was “inactive” in each case. The Potency in assay [5] was 2.45 µM (active); in [9], 17.4 µM (active).

For `C=CC=O`, the Potency entry in assay [1], in assay [2], in assay [3], in assay [4], in [5] and in assay [9] was “inactive” throughout. Moreover, the Potency result in assay [7] and in [8] was “inactive” throughout.

Turning to `CC(C)(C1CCC(O)CC1)C1CCC(O)CC1` (configuration not stated), the Potency entry in assay [1], in assay [2], in assay [3], in assay [4], in assay [9] and in assay [7] was “inactive” throughout. In addition, the Potency result in assay [8] was “inactive”. The Potency in [5] was 71 µM (active).

Take `CCCCCCCC(=O)Cl`: the Potency result in assay [1], in assay [2], in assay [3], in [4], in assay [9] and in assay [7] was “inactive” in each case. Besides, the Potency entry in assay [8] was “inactive”. Further, in assay [5], the Potency is 40.3 µM (active).

`CCOC(=O)CCl`: the Potency entry in [1], in [2], in [3], in assay [4], in assay [5] and in assay [9] was “inactive” in each case. Also, the Potency entry in [7] and in [8] was “inactive” each time.

Take `CC(C)(C)C(=O)Cl`: the Potency result in [1], in assay [2], in assay [3], in [4], in assay [5] and in assay [9] was “inactive” in each case. The Potency entry in [7] and in [8] was “inactive” throughout.

With `CCOC(=O)COc1ccc(Cl)cc1Cl`, the Potency result in [1], in assay [2], in assay [3], in assay [4], in assay [7] and in [8] was “inactive” each time. The Potency is 22.4 µM (active) in assay [5] and 31.7 µM (active) in [9].

On to `O=C(Cl)/C=C/C(=O)Cl`, for which the Potency result in assay [1], in assay [2], in assay [3], in assay [4], in [5] and in assay [9] was “inactive” throughout. The Potency result in assay [7] and in [8] was “inactive” each time.

For the compound `CCCOC(=O)Cc1ccc(OCC(=O)N(CC)CC)c(OC)c1`, the Potency entry in assay [1], in assay [2], in assay [3], in assay [4], in assay [5] and in assay [9] was “inactive” throughout. Further, the Potency result in assay [7] is “inactive”.

Turning to `C[C@]12C=CC(=O)C=C1CC[C@@H]1[C@@H]2CC[C@@]2(C)[C@H]1CC[C@]2(C)O`, the Potency result in assay [1], in [2], in [3], in assay [4], in [5] and in [9] was “inactive” each time. Besides, the Potency result in [7] and in assay [8] was “inactive” throughout.

On to `CCC1(c2ccccc2)C(=O)N(COC)C(=O)N(COC)C1=O`, for which the Potency result in assay [1], in assay [2], in assay [3], in assay [4], in assay [9] and in assay [7] was “inactive” each time. In addition, the Potency in assay [5] was 6.92 µM (active).

`O=C(Cl)c1ccccc1`: the Potency entry in assay [1], in assay [2], in assay [3], in assay [4], in assay [9] and in assay [7] was “inactive” each time. Moreover, the Potency result in [8] was “inactive”. The Potency in assay [5] is 41.1 µM (active).

As for `C=C(Cl)CSC(=S)N(CC)CC`, the Potency result in assay [1], in assay [2], in assay [3] and in assay [4] was “inactive” in each case. Besides, the Potency in [5] is 34.7 µM (active); in assay [9] it was 9.77 µM (active); in [7], 53.5 µM (active).

The values above are taken from PubChem BioAssay (Tox21).
